Bioassay records (PubChem BioAssay)
KAT2A inh – qHTS Assay for Inhibitors of GCN5L2 | GCN5L2 HAT assay, ThioGlo1 CoA-SH fluorescence | AID 504327, 2011 | Potency, µM (top dose mostly 58.9 µM), for the others: at the highest dose activity change, negative = inhibition, actives largely listed as inhibitors | 0.21% of 390,000 active | Histone acetyltransferase KAT2A (Homo sapiens), Q92830
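Titration-based screen in which CoA formation is detected via maleimide probe ThioGlo1 (50uM) turning fluorescent on thiol reaction; substrates H3(1-25) 75uM and acetyl-CoA 70uM, GCN5L2 20nM, 20 min incubation at room temperature.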
DT40 TDP1 CPT – qHTS for Inhibitors of human tyrosyl-DNA phosphodiesterase 1 (TDP1): qHTS in cells in presence of CPT; chicken DT40 Tdp1-/-;hTDP1 cells + 20 nM CPT, ATP luminescence, 48 h; Potency, µM (top dose mostly 46.2 µM), for the others: at the top dose activity change, negative = growth inhibition, most hits filed as inhibitors; 12% of 420,000 active; AID 686979, 2013; further: nearly all actives have a fitted effect of over 55% in size
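Chicken DT40 Tdp1-/- cells complemented with human TDP1, 400 cells/well, exposed to compounds plus 20 nM camptothecin for at least 48 h at 37 C; viability read as ATP content by CellTiter-Glo luminescence.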
TDP1 inh – qHTS Assay for Inhibitors of Tyrosyl-DNA Phosphodiesterase (TDP1); Tyrosyl-DNA phosphodiesterase 1 (Homo sapiens), Q9NUW8; recombinant TDP1, AlphaScreen DNA substrate cleavage; Potency, µM (titrated, usually from 130 µM), inactives show at the top dose activity change, negative = inhibition, most hits filed as inhibitors; 0.28% of 350,000 active; further: nearly all actives have a fitted effect of over 40% in size
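AlphaScreen read-out: signal falls as enzyme removes the 3' tyrosine-FITC from a 5'-biotinylated DNA oligo (15 nM, 5 min, RT). Enzyme was E. coli-made recombinant Tdp1 at 1 nM, exposed to compound for 15 min beforehand; beads 10 ug/ml, 10 min.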
PLK1 PBD inh – qHTS for Inhibitors of PLK1-PDB (polo-like kinase 1 - polo-box domain): Primary Screen; Serine/threonine-protein kinase PLK1 (Homo sapiens), P53350; Plk1 PBD binding of FITC phosphopeptide, fluorescence polarization; Potency, µM, inactives show max response, negative = inhibition, usual class: inhibitors; 2.8% of 360,000 active; AID 720504, 2013; further: series mostly up to about 57 µM; nearly all actives have a fitted effect of over 65% in size
VDR inh – Inhibitors of the vitamin D receptor (VDR): qHTS. VDR-SRC2-3 peptide fluorescence polarization, 2 h. Potency, µM, inactives show max response, negative = inhibition, most hits filed as inhibitors. 0.93% of 400,000 active
Target sequence (P11473 whole entry, looked up): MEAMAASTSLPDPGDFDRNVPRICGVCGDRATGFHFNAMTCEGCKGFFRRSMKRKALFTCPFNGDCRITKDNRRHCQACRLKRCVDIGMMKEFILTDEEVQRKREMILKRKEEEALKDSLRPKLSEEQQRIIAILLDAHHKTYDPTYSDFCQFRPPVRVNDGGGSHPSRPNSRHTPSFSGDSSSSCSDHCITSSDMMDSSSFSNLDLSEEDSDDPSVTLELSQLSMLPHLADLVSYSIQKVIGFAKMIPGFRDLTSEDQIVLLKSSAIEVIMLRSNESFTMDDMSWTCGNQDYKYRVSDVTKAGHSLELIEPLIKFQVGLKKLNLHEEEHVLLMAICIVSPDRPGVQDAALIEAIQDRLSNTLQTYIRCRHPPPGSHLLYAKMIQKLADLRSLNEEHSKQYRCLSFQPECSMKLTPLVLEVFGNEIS
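FP read-out; VDR + SRC2-3 coactivator peptide; 23 nl compound by pintool; 2 h RT incubation; reagents held at 4 deg C, protected from light.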
DT40 TDP1 no CPT – qHTS for Inhibitors of human tyrosyl-DNA phosphodiesterase 1 (TDP1): qHTS in cells in absence of CPT. DT40 Tdp1-/- hTDP1 cells, no CPT, ATP luminescence, 48 h. Potency, µM (highest dose often 46.2 µM), inactives show at the top dose activity change, negative = growth inhibition, most hits filed as inhibitors. 15% of 420,000 active. AID 686978, 2013; further: nearly all actives have a fitted effect of over 55% in size
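No-CPT arm: Tdp1-/-;hTDP1 DT40 cells (400/well) plus compounds, incubated ≥48 hr at 37 °C. Readout CellTiter-Glo luminescence.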
* = called active by the depositor; ? = inconclusive; . = no result given; ! = not active in a repeat; [ ] = dose if it differs, or a comment. A selection: hits, their analogues and other compounds. The true share with any hit is near 18%. The call rests on the fitted dose curve; in most records, active means well fitted curve in the direction sought with a large enough effect; inconclusive means small, poorly fitted or top-dose-only effect, or another doubt; inactive means no such curve, though single readings can be large; an effect the other way counts as inactive or inconclusive. On the % scale 0 is the no-effect control and ±100 the full control effect; potency means the concentration at half of the fitted maximal effect.

SMILES	KAT2A inh	DT40 TDP1 CPT	TDP1 inh	PLK1 PBD inh	VDR inh	DT40 TDP1 no CPT
CCC1CN(C(=O)Nc2ccc(C(=O)O)cc2)c2cc(Cl)ccc2O1 (configuration not stated)	1%	-27%	3%	.	-15%	-29%
COc1cc2c3c(c1)C(C)=CC(C)(C)N3C(=O)C2=O	-3%	0.73µM*	8%	-9%	-25%	0.82µM*
Cc1ccc(C(=O)CC(=O)COc2ccc(Cl)cc2C)cc1	-9%	4.1µM*	-2%	-5%	-4%	5.8µM*
CN(C1CCCCC1)S(=O)(=O)c1ccc(Cl)c(C(=O)O)c1	-1%	-22%	4%	19µM*	?	-15%
Clc1cccc(/C=N/Nc2nc(Cl)nc3ccccc23)c1	-1%	23µM*	6%	-3%	3%	?
CC(C)c1ccc(C(C)NC(=S)NC2CCCCC2)cc1 (configuration not stated)	-5%	18µM*	3%	0%	-1%	4.6µM*
COc1ccc(C(=O)/C=C/c2cn(CC(O)CN3CCN(C)CC3)c3ccccc23)cc1OC (configuration not stated)	-4%	?	-7%	42%	-9%	?
CCC(C(=O)N1CCN(c2ccccc2)CC1)n1c(C)c2cnn(-c3ccccc3)c(=O)c2c1C (configuration not stated)	1%	?	5%	.	14%	?
Cc1ccc(-n2nnnc2SCn2nnc3ccccc3c2=O)c(C)c1	.	9.2µM*	2%	-9%	6%	8.2µM*
Cc1nc(Nc2ccccc2)sc1C	0%	4%	0%	-7%	2%	19%
COC(=O)c1cc(S(=O)(=O)NCc2ccc3c(c2)OCO3)cn1C	-7%	3%	1%	-10%	-3%	-9%
O=C(CN1C(=O)COc2ccccc21)NCCCN1CCCCC1	-4%	5%	3%	?	-7%	1%
C=C[C@@H]1c2cc(C)ccc2N(S(=O)(=O)c2ccc(C)cc2)[C@H](c2ccccc2C(F)(F)F)C1(C#N)C#N	-3%	8.2µM*	2%	-8%	-7%	?
Cc1ccc(Cn2c(CCNc3nc(-c4ccc(Cl)c([N+](=O)[O-])c4)cs3)nc3cc(C(=O)NCCCO)ccc32)cc1	.	10µM*	.	-25%	-18%	13µM*
Brc1ccc(Nc2c3c(nc4nncn24)CCC3)cc1	2%	?	7%	.	-4%	18µM*
Cc1ccc(NC(=O)C2CCN(S(=O)(=O)c3c(C)noc3/C=C/c3ccco3)CC2)nc1	-9%	?	4%	-10%	-2%	18µM*
COc1ccc(-c2nc3c(c4c2C[C@H](c2ccccc2)OC4)CN(C(=O)NCc2ccco2)CC3)c(C)c1	.	.	19%[12.3 µM]	.	.	.
Cc1cc2c(s1)c1cnn(Cc3ccc(C(C)C)cc3)c(=O)c1n2C	.	.	-3%	.	.	.
COc1cccc(NC(=S)N(CCCN2CCCC2)Cc2ccco2)c1	1%	-11%	-3%	8%	-16%	-5%
C[C@H]1CN([C@@H](C)CO)C(=O)CCCn2cc(nn2)CO[C@@H]1CN(C)C(=O)Nc1ccc2c(c1)OCO2	.	-16%	.	-6%	.	-21%
COc1ccc(-c2nn(-c3ccccc3)cc2/C=C/C(=O)NCCCn2ccnc2)cc1OC	0%	-30%	12%	-8%	-8%	15µM*
CC(=O)c1ccccc1OCc1ccc(S(=O)(=O)Cc2ccccc2)cc1	0%	26µM*	.	0%	?	21µM*
O=C(N/N=C/C1C(c2ccccc2)C1(Cl)Cl)c1cccc(Cl)c1 (configuration not stated)	-4%	?	3%	-10%	-8%	?
C/C(=N\NC(=O)c1ccccc1)c1cc2cc([N+](=O)[O-])ccc2oc1=O	6%	?	-5%	24µM*	-3%	?
COc1ccc(C(O)c2nc(-c3cccc(O)c3)cs2)cc1 (configuration not stated)	.	?	.	-7%	.	?
SMILES	KAT2A inh	DT40 TDP1 CPT	TDP1 inh	PLK1 PBD inh	VDR inh	DT40 TDP1 no CPT
Cc1ccc(-c2cc(C(=O)N(C)Cc3cnn(C)c3C)c3cc(Br)ccc3n2)cc1	2%	7.3µM*	3%	-8%	-25%	10µM*
O=C(c1cccc(C(=O)N2CCN(c3ccccc3F)CC2)c1)N1CCN(c2ccccc2F)CC1	-7%	?	5%	-11%	14%	23µM*
CN1CCN(C(=O)OC2CC3CC2[C@H]2CCCCN2C3=O)CC1 (some centres not stated)	.	-10%	.	3%	.	-9%
Fc1ccc(-c2noc3ncnc(NCC4CCN(Cc5ccc(Cl)cc5)CC4)c23)cc1	-1%	?	5%	.	-7%	13µM*
COc1cc2oc(-c3ccc(O)cc3)cc(=O)c2c(O)c1OC	-28%	-88%	.	-19%	-5%	18µM*
Cc1ccc(-c2csc(N3CCC(NS(=O)(=O)c4ccc5c(c4)OCCO5)CC3)n2)cc1	?	?	2%	-5%	3%	15µM*
CC1Sc2ccc(S(=O)(=O)N3CCN(c4ccccc4)CC3)cc2NC1=O (configuration not stated)	-2%	?	7%	0%	-7%	?
CC(C)COc1ccccc1C1CC(=O)Nc2cc3c(cc21)OCO3 (configuration not stated)	1%	2.6µM*	5%	.	-9%	4.1µM*
N#Cc1ccc(OCc2nnc(SCC(=O)c3ccccc3)n2-c2ccccc2)cc1	-10%	23µM*	0%	3%	13%	?
Cc1cc(C)nc(Nc2ccc(O)cc2)n1	-2%	-19%	.	4%	13%	21%
O=C(NCc1ccccc1)c1ccc(-c2ccccc2C(F)(F)F)o1	-1%[88.6 µM]	-28%	-12%	-5%	112µM*!	-9%
CC(C)(C)c1ccc(-c2noc(CCC(=O)NCc3ccco3)n2)cc1	-17%	18µM*	1%	-14%	-7%	26µM*
O=C(NCCCc1ccccc1)C1CC1	.	6%	.	4%	-10%	6%
CN(C)c1ccc(C=Cc2cnccn2)cc1	.	-1%	.	8%	2%	?
